# In the library only some 3.2% were active in any assay of this set; here they are far more common.
# p53 reactivator: restores transcriptional activity of mutant p53. H1299 p53-A138V BP100-luciferase reporter, luminescence, 24 h. Potency, µM (doses to about 92.2 µM), inactives show at the top dose activity change, positive = activation, most hits filed as activators. 320,000 tested, 0.063% active; also: potency is read from the fitted curve at half-maximal effect; % of control where 0% means no effect; nearly all actives have a fitted effect of over 45% in size
#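 H1299 (p53-null), stable ts p53-A138V + BP100-Luc; 1000 cells/well, Opti-MEM/10% FBS; cpd 4 pt, 1:5; 24 h, 37 deg C, 5% CO2; detection reagent 10 min RT; luminescence.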
# Nrf2 activator: Nrf2 pathway activation. AID 624171. AREc32 ARE-luciferase reporter (MCF7-derived line), luminescence, 24 h. 410,000 tested, 0.31% active. Potency, µM (top dose mostly 46.1 µM), for inactives: at the highest dose activation, actives largely listed as activators; also: potency is read from the fitted curve at half-maximal effect; % of control where 0% means no effect; nearly all actives have a fitted effect of over 65% in size
#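 Each well held 1000 AREc32 cells, which were incubated with compound for 24 hr at 37 deg C after overnight attachment, and ARE reporter activity was quantified by firefly luciferase luminescence.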
# BRCA1 expr act: increases BRCA1 expression; MCF7-BRCA1-FFLuc reporter, luminescence, 48 h; response scale: scaled: vehicle 0%, 10 µM genistein 100%; Potency, µM (series often up to 46.1 µM), inactives show top-dose activation, most hits filed as activators; 380,000 tested, 1.1% active; also: potency is read from the fitted curve at half-maximal effect; nearly all actives have a fitted effect of over 80% in size
#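 MCF7 cells carrying a BRCA1-firefly luciferase reporter (2000 cells/well, phenol-red free MEM) were attached for 2 h at 37 °C, then given compounds for 48 h. Luminescence was read 15 min after luciferase reagent; activity normalized to genistein (10 microM) and DMSO.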
# Nrf2 block: Nrf2 pathway inhibition; A549 ARE-Fluc reporter, luciferase luminescence, 18-24 h; Potency, µM (top dose mostly 46 µM), for the others: at the highest dose activity change, negative = inhibition, hits mostly inhibitors; 360,000 tested, 2.1% active; also: potency is read from the fitted curve at half-maximal effect; % is scaled to controls: 0 for no effect and ±100 for the full control effect; nearly all actives have a fitted effect of over 60% in size
#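 Concentration-response testing used A549 ARE_Fluc cells at 5000 cells/well. Following an 18-24 h compound incubation, viability was read by fluorescence (Ex 405/Em 525) and luciferase output by luminescence.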
# IL2 activator: IL-2 activation; 360,000 tested, 0.065% active; AID 652025; IL-2 activation reporter assay, cell-based qHTS; stimulated with anti-CD3/CD4/CD28 beads; in transgenic mouse T cells; activation, % (series mostly up to about 46 µM); in the data active = activation above about 50%; inconclusive = mostly about 30% to 49%; also: 0% is about no effect
#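 Unstimulated transgenic mouse T cells; 60-min compound exposure; bead-based TCR/CD4/CD28 stimulation; 18 h culture, 37 degrees C; dual fluorescence (EGFP, DsRed) plate cytometry.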
# A549 tox: kills or reduces viability of A549 cells in Nrf2 counter-screen; 390,000 tested, 0.16% active; Potency, µM (top dose mostly 46 µM), for inactives: at the highest dose activity change, negative = cytotoxicity, actives largely listed as inhibitors; A549 ARE-Fluc cells, CellTiter-Fluor viability, 18-24 h; AID 504648; also: potency is read from the fitted curve at half-maximal effect; % is scaled to controls: 0 for no effect and ±100 for the full control effect
#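 Cytotoxicity counterscreen: CellTiter-Fluor fluorescence was measured in A549 ARE_Fluc cells after 18-24 h of compound exposure in a concentration series. The subsequent BugLite luminescent read reports ARE-luciferase activity.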
# * hit, by the source's call; ? = inconclusive; . = no result shown; [ ] = dose if it differs, or a comment. Unless noted, calls follow the shape of the dose curve; as a rule, active = well fitted curve in the direction sought with a large enough effect; inconclusive = small, poorly fitted or top-dose-only effect, or another doubt; inactive = no such curve, though single readings can be large; an effect the other way counts as inactive or inconclusive.
SMILES,p53 reactivator,Nrf2 activator,BRCA1 expr act,Nrf2 block,IL2 activator,A549 tox
Cc1ccc(NC(=O)c2ccc(OC(=O)c3cc4ccccc4o3)cc2)cc1,?,0.6%,3.98µM*,?,-0.5,-12.6%
O=[S+]([O-])(c1ccc2c(c1)OCCO2)N1CCN([S+](=O)([O-])c2ccccc2Br)CC1,.,.,.,4.5%,.,1.4%
CCc1cc(C(=O)OC)c(NC(=O)CC2Nc3cc(C)c(C)cc3NC2=O)s1 (stereo unspecified),11.9%,-0.2%,1.7%,3.2%,?,-6.4%
CCOC(=O)CN(Cc1cc(OC)cc(N(C)C)c1OC)C(=O)C1CC(CO[Si](C)(C)C(C)(C)C)=CN1C(=O)OC(C)(C)C (stereo unspecified),.,.,.,-6.5%,.,0.1%
Cc1ccc(S(=O)(=O)Nc2cccc3ncccc23)s1,-58.2%,?,-82.7%,14.6µM*,-0.4,?
CCC(=O)N1CCc2cc(S(=O)(=O)Nc3ccc4c(c3)OCCO4)ccc21,1.0%,0.5%,-17.1%,20.6µM*,-2.3,-17.4%
Nc1ccc(C(=O)OCc2nc3c(ccc4ccccc43)[nH]2)cc1,?,3.1%,7.08µM*,7.0%,-1.5,-15.8%
CCc1ccccc1NC(=O)Cc1c(C(=O)O)[nH]c2ccc(Cl)cc12,.,-0.1%,2.2%,3.1%,.,8.0%
FC(F)c1nc2ccccc2[nH]1,-1.5%,-0.3%,-11.2%,4.2%,-1.7,-0.2%
O=c1c(Cl)c(N2CCCCC2)cnn1-c1nc2ccccc2[nH]1,-11.0%,-1.6%,-98.8%,16.4µM*,-1.1,-1.4%
Cc1ccccc1Nc1nc(N)nc(COC(=O)c2ccccc2)n1,?,5.1%,14.1µM*,?,-2.1,14.8%
Oc1ccc(/C=C/c2ccc3ccccc3n2)cc1,-10.3%,0.2%,-39.1%,11.0%,-3.3,-7.8%
Cc1cccc(N2CCN(CC(=O)Nc3nccs3)CC2)c1C,-1.5%,-0.2%,-6.7%,16.4µM*,-0.6,-23.1%
Cc1ccc(SCc2cn3cccnc3n2)cc1,?,0.4%,11.2µM*,.,-0.8,-0.8%
COc1ccc(OCC(=O)NCCc2c[nH]c3ccccc23)cc1,-7.1%,0.4%,-25.2%,?,1.2,-10.6%
O=S(=O)(c1cccs1)N1CCN(c2ccc(Cl)cc2)CC1,2.4%,0.8%,-11.8%,-18.4%,-0.4,1.0%
CCCN(CCC)C(=O)c1c[nH]c2ccc(S(=O)(=O)N(C)c3ccc(OCC)cc3)cc2c1=O,.,0.6%,.,.,.,?
COC(=O)c1ccccc1NS(=O)(=O)c1cc2c3c(c1)CC(=O)N3CCC2,.,-0.2%,.,.,.,3.8%
O=C(N=Nc1c(O)[nH]c2ccccc12)c1cccc(S(=O)(=O)N2CCCCC2)c1,-7.5%,-0.4%,-2.7%,-9.3%,-3.5,3.4%
CCC(=O)NC(c1ccc(C)cc1)c1cc([N+](=O)[O-])c2cccnc2c1O (stereo unspecified),?,-0.5%,-95.6%,23.1µM*,147.2*,-19.4%
C/C=C(\C)NNC(=O)Cc1ccc(OC)cc1,.,.,-4.5%,.,.,.
CCOC(=O)c1c(C)[nH]c(C)c1S(=O)(=O)N1CCN(c2ccc(Cl)cc2)CC1,.,-1.1%,.,.,.,2.6%
Cc1ccc(C(=O)CN2C(=O)C(C)Oc3ccccc32)cc1 (stereo unspecified),?,2.2%,11.2µM*,3.2%,-0.3,1.4%
CCOC(=O)C1CCN(C(=O)c2ccc(OCC(=O)Nc3cccc(C(F)(F)F)c3)c(OC)c2)CC1,-5.8%,1.9%,-40.8%,14.6µM*,-4.5,-10.2%
COc1ccc(-c2cc(C(F)(F)F)n3nc(C(=O)N4CCCCC4)cc3n2)cc1OC,-21.8%,0.2%,-26.8%,25.9µM*,-0.1,-19.4%
SMILES,p53 reactivator,Nrf2 activator,BRCA1 expr act,Nrf2 block,IL2 activator,A549 tox
COc1cccc(N=Nc2ccc(O)c3ncccc23)c1,?,11.2µM*,-68.3%,?,-4.4,?
CN(C(=O)c1cccc(NC(=O)Cc2cccc([N+](=O)[O-])c2)c1)C1CCC1,0.3%,5.0%,-38.8%,?,-0.3,-0.1%
O=C(NCCSCc1ccccc1)C1CCN(S(=O)(=O)Cc2ccccc2)CC1,.,2.5%,.,?,.,4.7%
c1coc(-c2ccnc3nc(-n4cccc4)nn23)c1,-0.5%,7.94µM*,-51.8%,8.2%,0.2,-1.3%
Cc1ccc2nc(NC(=S)NC(=O)c3ccco3)sc2c1,?,?,18.2%,?,-3.2,-3.1%
COc1ccc(CNC(=O)C2CCN(c3nc4ccccc4[nH]3)CC2)cc1OC,.,-0.4%,.,.,.,2.7%
COc1cccc(-n2cc(C(=O)Oc3cccc(C(F)(F)F)c3)c3ccccc3c2=O)c1,.,0.1%,.,.,.,7.3%
CCOc1ccc(CNC(=O)C2Cc3ccccc3N2C(=O)CC)cc1 (stereo unspecified),.,-0.9%,.,.,.,0.8%
Cc1c(C(=O)Nc2cccc(C(F)(F)F)c2)sc2nc3n(c(=O)c12)CCC3,.,3.2%,.,-9.9%,.,-0.1%
N#Cc1ccc(-c2csc(NNC(=O)c3ccc(Br)cc3)n2)cc1,4.8%,-0.7%,-62.4%,.,1.1,?
Cc1cc(C)n(Cc2ccc(C(=O)Nc3cccc(Br)c3)o2)n1,0.8%,0.3%,3.3%,23.1µM*,-0.3,?
Cc1ccc(CNc2nc3ccccc3n2C)o1,?,4.8%,3.98µM*,?,1.9,?
Cc1nc(N2CCCCC2)c2c(C)c(C(=O)Nc3cccc(C(F)(F)F)c3)sc2n1,0.6%,-0.7%,-67.9%,23.1µM*,-0.9,-11.7%
Cc1ccc(NS(=O)(=O)c2ccc3c(c2)CCC(C)(C)O3)cc1C,.,.,.,23.1µM*,.,1.8%
O=C(Nc1ccccc1)C1=C[C@@H](c2ccc(Br)cc2)C[C@@H](OCc2ccc(CO)cc2)O1,13.7%,6.9%,-20.3%,18.4µM*,-0.6,-11.4%
COc1ccc(N(Cc2ccccc2)C(=O)CSc2nnc(Cn3nnc4ccccc43)o2)cc1,3.3%,3.1%,-56.2%,?,-1.5,-20.6%
O=C(Cn1c(=O)nc(-c2ccccc2)c2cc(Cl)ccc21)NCc1ccccc1,.,0.2%,.,.,.,-27.8%
O=C(NC(=S)Nc1cccc(O)c1)c1ccco1,?,11.2µM*,?,?,1.6,1.7%
O=C(CSc1nnc(-c2ccccc2Cl)o1)N1CCCC1,?,2.3%,7.08µM*,?,-0.1,0.2%
CCOC(=O)C(=Cc1ccc(Br)cc1)C(=O)OCC,-16.5%,?,-93.1%,18.4µM*,-0.9,?
O=C(Nc1ccc2c(c1)OCO2)N1CCN(c2ncc(C(F)(F)F)cc2Cl)CC1,7.3%,2.8%,-44.2%,9.2µM*,-1.1,-9.5%

# Screening results (PubChem BioAssay)
